# From PubChem BioAssay AID504803 (The Scripps Research Institute Molecular Screening Center, 2011)
# The campaign covered roughly 340,000 compounds. About 1,700 (0.5%) were called active. Cut-off read from the data, not from the text of the source: active = inhibition above about 36%; inactive = the rest. This excerpt belongs to a sample that is enriched for actives.
# Biological target: Serine protease HTRA1 (Homo sapiens) (UniProt Q92743)
# Assay: inhibition of human HTRA1 peptidase – biochemical, fluorescence polarization, HTS, primary screen (AID 504803);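 note: 0% = enzyme with DMSO and 100% = wells lacking enzyme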
# Settings: recombinant HTRA1, FP-rhodamine activity-based probe, at 5.96 µM, hits give high values
# Serine protease HTRA1 (Homo sapiens), sequence (Q92743 whole entry, looked up): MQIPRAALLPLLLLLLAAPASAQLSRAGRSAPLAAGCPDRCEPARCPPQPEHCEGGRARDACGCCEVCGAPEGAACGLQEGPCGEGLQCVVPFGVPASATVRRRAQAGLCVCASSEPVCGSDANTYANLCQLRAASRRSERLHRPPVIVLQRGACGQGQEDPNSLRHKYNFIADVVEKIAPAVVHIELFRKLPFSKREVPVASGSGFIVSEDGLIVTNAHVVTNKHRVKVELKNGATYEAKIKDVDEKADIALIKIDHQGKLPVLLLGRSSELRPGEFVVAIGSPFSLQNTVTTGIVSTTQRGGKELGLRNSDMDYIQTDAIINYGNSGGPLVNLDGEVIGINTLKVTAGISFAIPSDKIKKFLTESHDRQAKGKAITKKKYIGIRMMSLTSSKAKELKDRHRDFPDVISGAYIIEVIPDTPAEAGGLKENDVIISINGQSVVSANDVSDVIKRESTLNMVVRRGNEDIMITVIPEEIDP
row,SMILES,inhibition
1,CC(C)CC1C(=O)N(Cc2cn(Cc3ccco3)nn2)CCS(=O)(=O)N1Cc1ccc(-c2ccc(Cl)c(Cl)c2)cc1 (stereo not drawn),-109% (inactive)
2,COc1ccc(N)cc1NC(=O)CN1CCOCC1,-3.64% (inactive)
3,CCc1ccc2c(c1)C1(NN=C(c3ccccc3)S1)C(=O)N2 (stereo not drawn),60.5% (active)
4,Oc1ccc2ccccc2c1N=Nc1nccs1,44.7% (active)
5,COc1cc(C=NC2CCCCC2)ccc1O,0.85% (inactive)
6,COc1cc(C)c(CN2CCN(C(=O)CCC(=O)c3ccc(C)s3)CC2)cc1OC,6.95% (inactive)
7,O=C(NCc1ccccc1)C1CNCC(C(=O)NCc2ccccc2)C1 (stereo not drawn),0.67% (inactive)
8,C[C@H]1CN([C@@H](C)CO)S(=O)(=O)c2ccc(Br)cc2O[C@H]1CN(C)C(=O)c1cnccn1,10.3% (inactive)
9,COc1ccc(NC(=O)N(C)C[C@H]2Oc3ncc(C#C[C@@H](C)O)cc3C(=O)N([C@H](C)CO)C[C@H]2C)cc1,6% (inactive)
10,COc1cnc(-c2ccccn2)nc1Oc1ccc(C(C)(C)C)cc1,56.8% (active)
11,Cc1ccc(CN2CCN(c3ncccn3)CC2)c(C)c1,-5.09% (inactive)
12,CCCN(CCC)C(=O)C1c2ccccc2Oc2ccccc21,38.1% (active)
13,COc1cc(NC(=O)C2=C(C)OCCS2)c(Cl)cc1C(=O)NCCCN1CCCC(C)C1 (stereo not drawn),-6.48% (inactive)
14,COc1cccc(NC(=O)CN(C)C(=O)c2cc(Cl)nc3ccccc23)c1,0.82% (inactive)
15,C[C@@H]1CN([C@@H](C)CO)S(=O)(=O)c2ccc(C#Cc3cccc(F)c3)cc2O[C@H]1CN(C)S(=O)(=O)c1cn(C)cn1,-25.7% (inactive)
16,CSc1ncnc2c1ncn2CCCNCc1cccs1,3.07% (inactive)
17,CC[C@@H]1Cc2cc(O)ccc2C2=C1c1ccc(O)cc1C[C@H]2CC,44.3% (active)
18,O=c1ccc2c(-c3ccccc3S(=O)(=O)O)c3ccc(O)c(O)c3oc-2c1O,37.8% (active)
19,C[C@@H]1CCCCO[C@H](CN(C)Cc2ccccc2)[C@@H](C)CN([C@H](C)CO)C(=O)c2cc(NS(=O)(=O)c3ccc(Cl)cc3)ccc2O1,-17.9% (inactive)
20,Cc1ccc(Nc2nc(Cl)c(C=O)s2)cc1,-8.62% (inactive)

row,SMILES,inhibition
1,CCn1c(SCC(=O)N/N=C/c2ccncc2)nc2ccccc21,4.65% (inactive)
2,CC1CCN(C(=O)CSc2nnc(-c3ccco3)n2N)CC1,2.17% (inactive)
3,O=C1[C@H]2[C@@H](c3ccc(C(F)(F)F)cc3)N[C@]3(CCCN(Cc4ccc(Cl)cc4)C3=O)[C@H]2C(=O)N1Cc1ccccc1,-39.5% (inactive)
4,Cc1ccc(S(=O)(=O)NCCC(=O)OCC(=O)N(C)c2ccccc2)cc1,5.9% (inactive)
5,Cn1nc(N)c2ncc(C(Cl)(Cl)Cl)nc21,-0.52% (inactive)
6,CC(C)=C1SC(N2CCN(c3cccc(C)c3)CC2)=NC1=O,-3.36% (inactive)
7,CCOC(=O)C1Nc2ccc(C(F)(F)F)cc2C2C=CCC12 (stereo not drawn),41.7% (active)
8,CC(=N\NC(=O)c1cc(Br)ccc1O)/C(=N/O)C(=O)Nc1ccccc1,46.1% (active)
9,Cc1cc(=O)oc2cc(OCC(=O)N3CCN(c4ccc(F)cc4)CC3)c(Cl)cc12,4.27% (inactive)
10,COc1ccc2oc(=N)c(C(=O)Nc3ccc(Br)cc3)cc2c1,-1.93% (inactive)
11,COc1ccc(S(=O)(=O)N(C)C[C@H]2OCc3cnnn3CCCC(=O)N([C@H](C)CO)C[C@H]2C)cc1,0.5% (inactive)
12,CC(C)[C@H](NC(=O)c1ccccc1F)C(=O)Nc1cccc(S(=O)(=O)N2CCOCC2)c1,0.83% (inactive)
13,CCc1cccc(CC)c1N1C(=O)CC(Sc2ccccc2N)C1=O (stereo not drawn),2.44% (inactive)
14,CCN1CCCC1CNC(=O)c1ccc2c(c1)NC(=O)/C(=C\c1ccccc1F)S2 (stereo not drawn),-43.1% (inactive)
15,O=C(N/N=C\c1cccnc1)c1cc(-c2ccccc2)nc2c(Cl)cccc12,-44% (inactive)
16,C[C@H]1Cn2cnc(C(=O)N[C@H](C)c3ccccc3)c2C(=O)N1,6.34% (inactive)
17,CN1CCN(c2ccncc2S(=O)(=O)N2CCCC2)CC1,3.56% (inactive)
18,COc1ccc2nc(-c3ccccn3)ccc2c1,4.04% (inactive)
19,COc1ccc(OC)c(Nc2nc(-c3ccc(O)c(O)c3)cs2)c1,64.3% (active)
20,CCCCN1CC(C)(C)[C@H](CC(=O)Nc2ccc(Br)cc2)C1=O,-7.94% (inactive)

row,SMILES,inhibition
1,O=C(OCc1ccccc1)N1CCC2CC1c1ccc(-c3ccc4c(c3)OCO4)cc12 (stereo not drawn),-25% (inactive)
2,Clc1ccc(CSc2nnc3c(n2)[nH]c2ccccc23)cc1,-20.7% (inactive)
3,CCCCCNC(=O)C1c2ccccc2Oc2ccccc21,0.55% (inactive)
4,CCOc1c2ccc(C(=O)NCc3ccc(OC(F)(F)F)cc3)cc2nn1C,-3.97% (inactive)
5,COc1ccc(Nc2ccc3ccccc3c2)cc1,24.9% (inactive)
6,CC(C)C1N=C2c3ccccc3N=C(SCC(=O)c3ccc(O)c(O)c3)N2C1=O (stereo not drawn),59.3% (active)
7,CCOC(=O)CC(NC(=O)C1c2ccccc2Oc2ccccc21)c1ccc(C)cc1 (stereo not drawn),-3.25% (inactive)
8,Clc1ccccc1CSc1nnc(-c2ccco2)c(-c2ccco2)n1,49.6% (active)
9,CCCc1ccc(S(=O)(=O)N2CCN(C(=O)c3cc(C)on3)CC2)cc1,-2.05% (inactive)
10,Cc1cc2c3ccccc3[nH]c(=O)n2n1,-0.09% (inactive)
11,COc1ccc(-c2csc(Nc3cccc(C)n3)n2)cc1OC,13.4% (inactive)
12,NC1=CC(=O)C(=O)c2cccnc21,38.3% (active)
13,Cc1ccc(C(=O)N[C@H](C(=O)N2CCN(c3ncccn3)CC2)C(C)C)cc1,5.28% (inactive)
14,Nc1ccc(C(=O)Nc2ccccc2N)cc1,6.6% (inactive)
15,O=C(C1CCCO1)N1CCN(C(=O)C23CC4CC(CC(C4)C2)C3)CC1 (stereo not drawn),9.09% (inactive)
16,Cc1ccc(C=O)c([B-](F)(F)F)c1,4.92% (inactive)
17,CCC(CO)Oc1cc(NC(=O)c2ccc(Cl)cc2)c2ncn(C(C)C)c2c1 (stereo not drawn),6.4% (inactive)
18,O=C1CC(NNc2ccccc2)C(=O)N1c1cccc(Cl)c1 (stereo not drawn),-8.57% (inactive)
